Assay outcomes (PubChem BioAssay)
This is a sample that favours compounds with a hit; in the whole collection about 3% have one here.
GCN5L2 inh: inhibitors of human GCN5L2 histone acetyltransferase; GCN5L2 HAT assay, ThioGlo1 CoA-SH fluorescence; Potency, µM (doses to about 58.9 µM), inactives show top-dose activity change, negative = inhibition, hits mostly inhibitors; actives 0.21% (n = 390,000)
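GCN5L2 (20 nM) in 50mM HEPES pH 7.5, 0.1mM EDTA, 0.01% Tween-20 preincubated 15 min with compounds at room temperature. Reaction started with H3(1-25) 75uM, acetyl-CoA 70uM, ThioGlo1 50uM; CoA-thiol fluorescence (Ex340/Em540) read at 0 and 20 min.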
VDR inhibitor: vitamin D3 receptor (human) inhibition; VDR-SRC2-3 peptide fluorescence polarization, 2 h; Potency, µM, for the others: max response, negative = inhibition, hits mostly inhibitors; actives 0.93% (n = 400,000)
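FP read-out; VDR + SRC2-3 coactivator peptide; 23 nl compound by pintool; 2 h RT incubation; reagents held at 4 deg C, protected from light.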
PLK1 PBD inh: PLK1 (human) polo-box domain binding inhibition; P53350; Plk1 PBD binding of FITC phosphopeptide, fluorescence polarization; Potency, µM, inactives show max response, negative = inhibition, most hits filed as inhibitors; actives 2.8% (n = 360,000); AID 720504; further: series mostly up to about 57 µM; nearly all actives have a fitted effect of over 65% in size
12-LOX inh: blocks human arachidonate 12S-lipoxygenase | purified 12hLO, xylenol orange hydroperoxide absorbance | Potency, µM (titrated, usually from 108 µM), for inactives: top-dose activity change, negative = inhibition, hits mostly inhibitors | actives 1.1% (n = 580,000)
Target sequence (P18054 whole entry, looked up): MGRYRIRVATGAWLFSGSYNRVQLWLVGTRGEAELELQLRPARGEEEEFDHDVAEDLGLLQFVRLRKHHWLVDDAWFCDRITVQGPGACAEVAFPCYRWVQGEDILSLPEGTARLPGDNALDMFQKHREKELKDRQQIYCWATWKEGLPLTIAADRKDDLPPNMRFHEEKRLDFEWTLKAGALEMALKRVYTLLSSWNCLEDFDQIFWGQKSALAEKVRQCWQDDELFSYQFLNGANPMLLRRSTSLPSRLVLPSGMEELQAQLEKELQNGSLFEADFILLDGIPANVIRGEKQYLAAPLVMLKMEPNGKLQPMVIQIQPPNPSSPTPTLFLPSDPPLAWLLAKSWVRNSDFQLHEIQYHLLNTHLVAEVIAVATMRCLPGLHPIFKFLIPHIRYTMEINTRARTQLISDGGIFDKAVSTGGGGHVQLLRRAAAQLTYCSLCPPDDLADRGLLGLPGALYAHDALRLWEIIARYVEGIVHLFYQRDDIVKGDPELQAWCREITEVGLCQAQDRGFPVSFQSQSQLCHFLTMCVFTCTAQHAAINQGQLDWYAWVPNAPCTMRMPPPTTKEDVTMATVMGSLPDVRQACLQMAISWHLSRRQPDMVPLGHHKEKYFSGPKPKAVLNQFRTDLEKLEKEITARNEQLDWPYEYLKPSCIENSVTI
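Hydroperoxide product was detected by ferrous iron/xylenol orange as the 573 to 405 nm absorbance ratio. Arachidonic acid at 40 uM (final) was turned over for 30 min at room temperature by 150 nM human 12hLO, pH 7.0 Hepes buffer, after 15 min compound preincubation.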
* marks the source's active call; other numbers are inactive results; ! = not active in a repeat; [ ] = dose if it differs, or a comment. The call rests on the fitted dose curve; in most records, active means well fitted curve in the direction sought with a large enough effect; inconclusive means small, poorly fitted or top-dose-only effect, or another doubt; inactive means no such curve, though single readings can be large; an effect the other way counts as inactive or inconclusive. On the % scale 0 is the no-effect control and ±100 the full control effect; potency means the concentration at half of the fitted maximal effect.

For CCCCCC(=O)NNC(=S)NC(=O)c1ccc([N+](=O)[O-])cc1 the results were GCN5L2 inh inconclusive, VDR inhibitor inconclusive, PLK1 PBD inh 11µM* and 12-LOX inh 0%.
`CCc1cc(=O)oc2cc(OC(C)C(=O)NCc3cccnc3)ccc12` (stereo not given) gave 12-LOX inh 53%.
`CCC(NC(=O)c1ccc(N(C)C)cc1)c1ccc(C)cc1` (stereo not given) gave 12-LOX inh -25%.
`CC(=O)c1cccc(OCc2cc(C(=O)N(C)CCc3ccccn3)no2)c1` gave GCN5L2 inh 1%, VDR inhibitor -13%, PLK1 PBD inh -18% and 12-LOX inh inconclusive.
For Cc1ccc(S(=O)(=O)NCCOc2nc(N(C)C)nc(N(C)C)n2)cc1 the results were GCN5L2 inh 2%, VDR inhibitor inconclusive, PLK1 PBD inh 24µM* and 12-LOX inh -2%.
`Cc1c(C(=O)N2CCN(c3ccc(F)cc3)CC2)sc2nc3n(c(=O)c12)CCC3` gave GCN5L2 inh -2%, VDR inhibitor -14%, PLK1 PBD inh 21µM* and 12-LOX inh -18%.
For CSc1ccccc1C(=O)Nc1c(C)cc(C)cc1Cl the results were 12-LOX inh -1%.
O=C(Nc1ccc(F)cc1F)C12CC3CC(CC(C3)C1)C2 was read as 12-LOX inh 22%.
For CCCCCCCC(=O)N/N=C/C(C)=N/NC(=O)CCCCCCC the results were 12-LOX inh -41%.
CC(C)C[C@H](NC(=O)CCn1nnc2ccccc2c1=O)C(=O)O was read as GCN5L2 inh -4%, VDR inhibitor -11%, PLK1 PBD inh 19µM* and 12-LOX inh -11%.
Screening COc1ccccc1C(=O)Nc1cccc(NC(C)=O)c1 returned GCN5L2 inh -1%, VDR inhibitor -5%, PLK1 PBD inh 3% and 12-LOX inh -20%.
For CC(=O)Oc1c(C)cccc1C(=O)O the results were GCN5L2 inh -1% and VDR inhibitor -4%.
Screening Cc1cccc(NC(=O)c2cc(-c3ccc(C)o3)nc3ccccc23)c1 returned 12-LOX inh 10µM*.
`Cc1cc(C)c2nc(-c3ccccn3)cc(C(=O)Nc3ccc(S(=O)(=O)Nc4onc(C)c4C)cc3)c2c1` gave GCN5L2 inh inconclusive, VDR inhibitor -7%, PLK1 PBD inh 6.7µM* and 12-LOX inh inconclusive.
Screening Cc1ccc(-c2cc(C(F)(F)F)n3ncc(C(=O)O)c3n2)cc1 returned GCN5L2 inh -3%, VDR inhibitor -22%, PLK1 PBD inh 30µM* and 12-LOX inh -9%.
Screening Oc1ccc(-c2csc(Nc3ccccn3)n2)cc1O returned GCN5L2 inh -7%, VDR inhibitor -15%, PLK1 PBD inh inconclusive and 12-LOX inh 20µM*.
Cc1ccc(Cl)c2c1N[C@@H](c1ccc(C(=O)O)cc1)[C@H]1CC=C[C@@H]21 was read as GCN5L2 inh -7%, VDR inhibitor -30% and 12-LOX inh -16%.
Screening COc1ccc(CNCCc2ccc([N+](=O)[O-])cc2)c(OC)c1OC returned GCN5L2 inh -8%, VDR inhibitor 11%, PLK1 PBD inh -7% and 12-LOX inh 7.9µM*.
O=C(/C=C/c1ccc([N+](=O)[O-])cc1)c1ccccc(=O)c1O was read as VDR inhibitor 25µM*, PLK1 PBD inh -30% and 12-LOX inh inconclusive.
`Cc1cc(C)nc(NC(=O)Nc2ccc(F)cc2)c1` gave 12-LOX inh 9%.
For Cc1cccc(/C=C(/C#N)C(=O)c2c(C)[nH]c3ccccc23)c1 the results were 12-LOX inh 13%.
O=c1c2ccccc2c(-c2nnc(SCCO)o2)nn1Cc1ccccc1 was read as 12-LOX inh 14%.
`CNC(=O)CCCCCNS(=O)(=O)c1ccc(C)cc1` gave GCN5L2 inh 2%, VDR inhibitor -9%, PLK1 PBD inh 19µM* and 12-LOX inh -20%.
`COc1ccc2cc(-c3nc(-c4nonc4N)no3)c(=O)oc2c1` gave 12-LOX inh -19%.
`COCc1cccc(-c2n[nH]c3c2CC(=O)N(CCOc2ccccc2)C3)c1` gave 12-LOX inh 4%[176 µM].
NS(=O)(=O)c1ccc(CNC(=O)/C=C/c2ccccc2)cc1 was read as GCN5L2 inh -16%, VDR inhibitor -2%, PLK1 PBD inh 27µM* and 12-LOX inh 346%.
CCN(CC)S(=O)(=O)c1ccc(OC(C)C)c(NC(=O)c2ccc(OC(F)F)cc2)c1 was read as 12-LOX inh 3%.
For NCCCC[C@@H](C(=O)N1CCNCC1)n1cc(CN)nn1 the results were GCN5L2 inh -7%, VDR inhibitor -13%, PLK1 PBD inh -2% and 12-LOX inh 5%.
`Cc1cccn2cc(CNC(=O)c3ccco3)nc12` gave GCN5L2 inh 35µM*, VDR inhibitor -19%, PLK1 PBD inh -8% and 12-LOX inh 0%.
`O=[N+]([O-])c1cc(C(F)(F)F)cc([N+](=O)[O-])c1NN=C1CCCCC1` gave GCN5L2 inh 0%, VDR inhibitor 50µM*, PLK1 PBD inh inconclusive and 12-LOX inh inconclusive.
`CN(C)S(=O)(=O)c1cccc(C(=O)OCC(=O)Nc2ccccc2OC(F)F)c1` gave GCN5L2 inh 3%, VDR inhibitor inconclusive, PLK1 PBD inh 27µM* and 12-LOX inh 0%.
For CC1C/C(=C/c2ccccn2)C(=O)/C(=C/c2ccccn2)C1 (stereo not given) the results were GCN5L2 inh 2%, VDR inhibitor 28µM* and PLK1 PBD inh inconclusive.
For COc1ccc(/C=C(\C#N)C(=O)Nc2cc(S(=O)(=O)N3CCOCC3)ccc2N2CCCC2)cc1 the results were GCN5L2 inh -4%, VDR inhibitor 35µM*, PLK1 PBD inh 6.7µM* and 12-LOX inh inconclusive.
`COCCN(C(=O)CSc1nnc(-c2ccccc2C)n1C)c1c(N)n(Cc2ccccc2)c(=O)[nH]c1=O` gave GCN5L2 inh 2%, VDR inhibitor -3%, PLK1 PBD inh -7% and 12-LOX inh -10%.
`Cc1ccc(NC(=O)Cn2sc3nc(C)cc(C)c3c2=O)c(Cl)c1` gave GCN5L2 inh 28µM*, VDR inhibitor inconclusive, PLK1 PBD inh 1.5µM* and 12-LOX inh 2µM*.
Cc1nc2sc(-c3ccccc3)nn2c(=O)c1Br was read as GCN5L2 inh 1%, VDR inhibitor 8%, PLK1 PBD inh 4% and 12-LOX inh 3%.
CCC(=O)N1CCN(c2ccccc2NC(=O)c2ccc(C#N)cc2F)CC1 was read as 12-LOX inh 13%.
CCCc1ccc(C2C3=C(CC(C)(C)CC3=O)NC3=C2C(=O)c2ccccc23)cc1 (stereo not given) was read as GCN5L2 inh -2%, VDR inhibitor -10%, PLK1 PBD inh -13% and 12-LOX inh 25µM*!.
Screening O=C(c1ccc(S(=O)(=O)Cc2ccccc2F)c([N+](=O)[O-])c1)N1CCCC1 returned GCN5L2 inh -6%, VDR inhibitor -9%, PLK1 PBD inh 24µM* and 12-LOX inh 3%.
